This note sets out measurements from PubChem BioAssay AID778 (Sanford-Burnham Center for Chemical Genomics, 2007).

The campaign covered roughly 96,000 compounds. About 20,000 (21%) were called active. The list is a sample of the results. Values without a mark were called inactive.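 How the source made its calls: active means CYP2C19 inhibition above a set limit at 5 µM in the primary screen (cut at about 50% in these data); inactive means the rest.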

Sequence of Cytochrome P450 2C19 (Homo sapiens) (P33261 whole entry, looked up): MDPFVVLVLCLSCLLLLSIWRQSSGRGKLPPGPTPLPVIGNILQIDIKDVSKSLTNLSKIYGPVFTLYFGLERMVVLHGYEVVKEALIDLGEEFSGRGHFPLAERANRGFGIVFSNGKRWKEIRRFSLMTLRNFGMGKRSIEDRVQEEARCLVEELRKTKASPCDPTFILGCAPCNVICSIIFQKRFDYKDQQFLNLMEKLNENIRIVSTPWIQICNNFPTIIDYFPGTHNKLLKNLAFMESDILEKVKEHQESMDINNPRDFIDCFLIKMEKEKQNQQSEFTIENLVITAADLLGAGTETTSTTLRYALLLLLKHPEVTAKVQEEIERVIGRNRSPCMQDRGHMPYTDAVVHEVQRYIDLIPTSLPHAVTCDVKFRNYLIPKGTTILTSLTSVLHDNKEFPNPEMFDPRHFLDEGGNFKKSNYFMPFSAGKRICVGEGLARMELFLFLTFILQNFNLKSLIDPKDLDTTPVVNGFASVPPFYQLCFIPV

This test concerns the target Cytochrome P450 2C19 (Homo sapiens) (UniProt P33261). Nature of the test: blockers of cytochrome P450 2C19 activity – biochemical, luminescence, ADME assay, primary screen (AID 778).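 Further: plate controls were negative control wells for no effect and 2.5 mM tranylcypromine positive control for full effect.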 The conditions noted are these: CYP2C19 Supersomes, luciferin-H EGE luminescence, 30 min; at 5 µM; hits give high values.
Turning to `CCC(=O)NC(Nc1nc2ccc(C)cc2s1)(C(=O)OC)C(F)(F)F` (stereo unspecified), the inhibition is 85.5% (active).
The result for `COCCCNC(=O)C1CC(=O)N(c2ccc(C)cc2)C1` (stereo unspecified) reads 5.7%; that for `C=C(C)Cn1c(N2CCCC2)nc2c1c(=O)[nH]c(=O)n2C`, -8.1%.
In the case of `CC(C)(C)c1cc(CN2CCN(CCC#N)CC2)cc(C(C)(C)C)c1O`, the inhibition was -2.1%.
Consider `CN(Cc1ccccc1)Cc1ccccc1F`, for which the inhibition was 44.7%.
The result for `C=CCOC(=O)C1=C(C)NC(SCC(=O)OCC)=C(C#N)C1c1ccc(C)cc1` (stereo unspecified) reads 33.7%; that for `O=c1[nH]c2ccccc2n2c(-c3ccccc3)nnc12`, 32.6%; that for `Cc1ccc(C(c2sc3nc(C)nn3c2O)N2CCN(c3ccc(F)cc3)CC2)cc1` (stereo unspecified), 42.9%.
As to `O=C(c1ccc2c(c1)OCO2)N1CCNc2ccccc2C1`, the inhibition was 16.6%.
As for `C=CCn1c(SCC(=O)c2c(N)n(C)c(=O)n(C)c2=O)nc2sc(CC)cc2c1=O`, the inhibition was 1.3%.
The same measure for `Cc1sc(NC(=S)NC(=O)c2cccs2)nc1-c1ccc(CC(C)C)cc1`: 4.5%; for `CCOc1cc(C(=O)N2CCc3cc(OC)c(OC)cc3C2)ccc1OC(F)F`: 51.6% (active); for `CC(C)(C)NC(=O)CN(Cc1cccs1)C(=O)CNS(=O)(=O)c1ccccc1`: 4.4%.
Turning to `Cc1cc(NC(=O)c2cnn3cccnc23)n(-c2ccccc2)n1`, the inhibition is 25%.
As to `COc1ccc(S(=O)(=O)Nc2ccc(S(=O)(=O)N3CCCCC3)cc2)cc1OC`, the inhibition was 52.3% (active).
Regarding `CCn1cc(C(=O)N2CCN(Cc3ccc4c(c3)OCO4)CC2)c2cc(OC)c(OC)cc2c1=O`, the inhibition is 29.5%.
On to `O=C(Nc1ccccc1)OCc1cc(-c2ccc(Cl)cc2)on1`, for which the inhibition was 16.6%.
Take `COc1ccc(Cl)cc1NC(=O)C1CC(=O)N(c2ccc(F)cc2)C1` (stereo unspecified): the inhibition is 74.3% (active).
The same measure for `C=CCC(NCCCO)c1cccc(OC)c1OC` (stereo unspecified): -15.9%; for `Cc1ccc(SCc2cc(=O)[nH]c(N3CCCCC3)n2)cc1`: 30.5%.
The same measure for `COC(=O)Cn1c2ccc(C)cc2c2nc(C)sc21`: -3.3%; for `CSc1nc(C)cc(SC(C(C)=O)C(=O)Nc2ccccc2)n1` (stereo unspecified): 11.6%; for `O=C(COC(=O)c1n[nH]c2ccccc12)NCc1ccccc1`: 76.4% (active).
As to `COc1cccc2c(=O)n(CC(=O)N3CCCCCC3)ccc12`, the inhibition is 56.9% (active).
For `CCOC(=O)C1C(=O)NCC1c1ccccc1` (stereo unspecified), the inhibition was -0.1%.
For the compound `CCOC(=O)N1CCN(C(=O)COc2ccc(Br)cc2)CC1`, the inhibition was 59.1% (active).
As to `Cn1c(NC(=O)c2ccco2)c(-c2ccccc2Cl)c(=O)c2ccccc21`, the inhibition was -6.5%.
As to `O=C(Nc1ccccc1N1CCN(C(=O)c2ccccc2)CC1)c1ccc2c(c1)OCO2`, the inhibition is 67% (active).
Consider `CC(NC(=O)COc1ccccc1)C(=O)NC1=NCCS1` (stereo unspecified), for which the inhibition is 10.5%.
For `Cc1ccc(C(=O)NNC(=O)c2cc3cc4ccccc4nc3s2)cc1`, the inhibition is -3.1%.
The result for `CN1CCCc2cc(C#N)c(=O)[nH]c21` reads 10.9%; that for `Cn1cccc1C(=O)NC(=O)COC(=O)Cc1coc2ccc3ccccc3c12`, 31.8%.
As for `Cn1c(=O)c(C(=O)Nc2ncccn2)c(O)c2ccccc21`, the inhibition was 7.9%.
`COc1ccc(C(=O)NC(=S)NNC(=O)CCc2ccccc2)cc1`: the inhibition is -0.6%.
In the case of `COc1ccc(N2C(=O)CN=C2Nc2cccc(C)c2C)cc1OC`, the inhibition was 17.1%.
The same measure for `Cc1noc(C)c1S(=O)(=O)N1CCCC(C(=O)Nc2nccs2)C1` (stereo unspecified): 78.8% (active); for `Cc1ccc2[nH]c3c(=O)n(Cc4ccccn4)cnc3c2c1`: -0.8%; for `COC(=O)C1=CN(C)C=C(C(=O)OC)C1c1ccc(Cl)cc1Cl`: 74.5% (active).
On to `CC(C)(C)NS(=O)(=O)CC12CCC(CC1=O)C2(C)C` (stereo unspecified), for which the inhibition is 17.8%.
The same measure for `CCOc1cc(CN2CCN(C(=O)CC(C)C)CC2)ccc1OC`: -10.6%.
As for `O=C(O)c1ccc(COc2c(F)c(F)cc(F)c2F)o1`, the inhibition was -3.2%.
The result for `COc1ccccc1OCc1nc2ccccc2s1` reads 97.6% (active).
The result for `COc1ccccc1N1CCN(CCCCOc2ccc(F)cc2)CC1` reads 13.1%.
As for `CC(C)N1C(=O)C2C(C(=O)NC3CCCCC3)C3C=CC2(O3)C1C(=O)NC1CCCC1` (stereo unspecified), the inhibition is 6.6%.
Turning to `CC(C)OCCCNC(=O)CNC(=O)c1cccs1`, the inhibition was 14%.
For `COc1ccc(NC(=O)CSc2nc(N)c(-c3ccccc3)c(=O)[nH]2)cc1`, the inhibition is 2%.
On to `CCn1c(Cc2ccccc2)nnc1SCc1nc2ccccc2c(=O)[nH]1`, for which the inhibition is 70.3% (active).
Regarding `c1cnn(-c2cc(N3CCOCC3)ncn2)c1`, the inhibition is 5.4%.
Turning to `CCCCCN1CC(O)=C(c2ccccc2)C1=N`, the inhibition was -0.3%.
`C=CCN(N=Nc1cccc([N+](=O)[O-])c1)c1cccc([N+](=O)[O-])c1`: the inhibition was 19.3%.
Take `CCCCN=C1N/C(=C\c2ccco2)C(=O)N1c1ccccc1`: the inhibition was 0.7%.
The result for `O=C(Cn1[nH]c(=O)c2ccccc2c1=O)Nc1cccc(-c2nnc3n2CCCCC3)c1` reads 25.7%.
For `Cn1c(=O)cc(SCC(=O)N2CCN(C(=O)c3ccco3)CC2)c2ccccc21`, the inhibition is -17%.
Turning to `COc1ccccc1N=C1SC(C)CN1C(=O)C1CCC1` (stereo unspecified), the inhibition is -1.1%.
Consider `COCc1cc(C)nc2sc3c(=O)n(-c4cccc5ccccc45)nnc3c12`, for which the inhibition is 24.5%.
As to `C/C(=C\c1ccco1)C1Nc2cccc3cccc(c23)N1`, the inhibition was 72.8% (active).
In the case of `O=C(CN(CC1CCCO1)C(=O)CNS(=O)(=O)c1ccccc1)NCc1ccccc1` (stereo unspecified), the inhibition is 4.5%.
In the case of `COc1ccccc1NC(=O)/C=C/C(N)=O`, the inhibition was -0.2%.
For `CC(C)CC(=O)N/C(N)=N/c1nc2ccccc2s1`, the inhibition is 36.7%.
For the compound `CCc1c(C)nc2cc(C)[nH]n2c1=O`, the inhibition is -0.7%.
The result for `O=C1c2ccccc2C(O)N1Cc1ccccc1` (stereo unspecified) reads 60.9% (active).
